Consider one molecule from ChEMBL document CHEMBL1201862, “PubChem BioAssay data set” (2004).

Only a part of the results of these assays is listed, not drawn at random. Active and inactive are the calls of the source. The rule behind the calls is not given here.

The assay concerns the target Luciferin 4-monooxygenase (Photinus pyralis) (UniProt P08659).

Chain of Luciferin 4-monooxygenase (Photinus pyralis) (P08659 whole entry): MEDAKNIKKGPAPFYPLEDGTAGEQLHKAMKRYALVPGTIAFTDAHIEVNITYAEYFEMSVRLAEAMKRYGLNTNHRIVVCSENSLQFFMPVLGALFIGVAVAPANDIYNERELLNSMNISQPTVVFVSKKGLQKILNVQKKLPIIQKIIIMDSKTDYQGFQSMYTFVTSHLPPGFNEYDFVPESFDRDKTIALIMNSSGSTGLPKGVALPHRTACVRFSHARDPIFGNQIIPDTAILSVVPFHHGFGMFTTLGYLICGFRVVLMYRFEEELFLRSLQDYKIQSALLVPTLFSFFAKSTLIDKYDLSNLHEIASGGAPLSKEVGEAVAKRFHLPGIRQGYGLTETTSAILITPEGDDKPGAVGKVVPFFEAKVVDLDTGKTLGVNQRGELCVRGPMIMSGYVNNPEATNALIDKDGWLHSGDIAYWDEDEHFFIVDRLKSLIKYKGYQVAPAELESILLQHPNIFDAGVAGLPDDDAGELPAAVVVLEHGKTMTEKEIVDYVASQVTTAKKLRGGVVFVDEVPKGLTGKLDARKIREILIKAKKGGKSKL

For `CC(O)[C@@H]1NC(=O)[C@H](CCCCN)NC(=O)[C@@H](Cc2c[nH]c3ccccc23)NC(=O)[C@H](Cc2ccccc2)NC(=O)[C@@H](NC(=O)[C@H](N)Cc2ccccc2)CSSC[C@@H](C(=O)N[C@H](CO)[C@@H](C)O)NC1=O` (stereo partly specified), the Potency result is “inactive”.
